Only some compounds are listed: those with a hit (about 3.2% of all), similar ones and a draw of the others.
MsrA act = bovine MsrA enzyme activators, primary screen, biochemical, absorbance, HTS | Methionine sulfoxide reductase A (Bos taurus) | purified bovine MsrA, absorbance read-out | activation, % at 10.6 µM | 0.3% of 360,000 active; in the data active = activation above about 7.5%
MsrA inhibitor = bovine MsrA enzyme inhibitors, primary screen, biochemical, absorbance, HTS | inhibition, % at 15.5 µM | purified bovine MsrA, absorbance read-out | 0.75% of 360,000 active | Methionine sulfoxide reductase A (Bos taurus) | AID 651718, 2012
rCAG RNA binder = binders of r(CAG) RNA repeats, primary screen, biochemical, fluorescence; r(CAG) RNA repeat, TO-PRO-1 dye displacement fluorescence; 1.3% of 370,000 active; inhibition, % at 3 µM;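 active = inhibition above the plate cutoff, the mean of all test compounds on that plate plus 3 SD, cut at about 35% in these data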;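 also: higher means more dye released from RNA so lower well fluorescence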
PG9 binder = binders of HIV-1 gp120 antibody PG9, primary screen, biochemical, TR-FRET; AID 624416, 2012; TR-FRET gp120-PG9 antibody binding; inhibition, % at 6.7 µM; 0.43% of 360,000 active; in the data active = inhibition above about 8.5%
sPLA2-III inh = human group III sPLA2 inhibitors, primary screen, biochemical, QFRET, BODIPY PC-A2 liposome substrate | Group 3 secretory phospholipase A2 (Homo sapiens), Q9NZ20 | inhibition, % at 12.2 µM | QFRET BODIPY PC-A2 liposome hydrolysis, fluorescence | AID 743126, 2013 | 0.56% of 370,000 active;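 active = inhibition above mean plus 3 SD of compounds lying within the high and low control bounds, cut at about 19% in these data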
Target sequence (Q9NZ20 whole entry, looked up): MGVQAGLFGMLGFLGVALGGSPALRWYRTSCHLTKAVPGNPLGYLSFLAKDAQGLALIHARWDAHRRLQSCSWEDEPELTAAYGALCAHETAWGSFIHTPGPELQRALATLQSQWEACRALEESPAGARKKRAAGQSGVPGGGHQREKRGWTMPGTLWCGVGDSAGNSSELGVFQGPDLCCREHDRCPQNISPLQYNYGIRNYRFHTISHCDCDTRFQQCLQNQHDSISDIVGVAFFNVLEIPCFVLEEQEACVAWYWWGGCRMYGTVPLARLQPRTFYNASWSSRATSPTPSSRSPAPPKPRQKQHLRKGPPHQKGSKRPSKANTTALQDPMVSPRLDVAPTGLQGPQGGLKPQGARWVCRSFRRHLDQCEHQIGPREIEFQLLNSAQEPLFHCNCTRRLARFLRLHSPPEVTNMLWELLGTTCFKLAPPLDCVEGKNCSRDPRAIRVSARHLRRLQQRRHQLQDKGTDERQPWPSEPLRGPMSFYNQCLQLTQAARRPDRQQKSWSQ
MsrA conf = bovine MsrA inhibitors, retest, confirmation, biochemical, absorbance, HTS; shares compounds with MsrA inhibitor; purified bovine MsrA, absorbance read-out; inhibition, % at 15.5 µM; 41% of 2,300 active; AID 651822, 2012;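 also: coupled to thioredoxin reductase with NADPH and selenocystamine and DMSO as substrate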
Large screens that a line does not name were inactive (follow-up assays come after a bar, where shown). Rule as the data show it, unless noted: active = inhibition above about 4.5%; inactive = the rest.

CCNC(=S)N/N=C/c1cccs1	MsrA inhibitor 5.5 | MsrA conf inactive
COCCCNc1nc2nonc2nc1N1CCN2CCCC2C1 (centres undefined)	MsrA inhibitor 4.8 | MsrA conf inactive
COCCn1c(SCC(=O)Nc2ccc3c(c2)OCCO3)nc2c(c1=O)SC(C)C2 (centres undefined)	MsrA inhibitor 5.2 | MsrA conf inactive
CCOC(=O)C(=CNc1cccc(N)n1)C(=O)OCC	MsrA inhibitor 6.5 | MsrA conf 4.8
CCOC(=O)c1c(NC(=O)COC(=O)/C=C/c2ccco2)sc2c1CC(C)(C)NC2(C)C	MsrA inhibitor 8.7 | MsrA conf 14.5
O=C(NCCc1ccccc1Cl)[C@@H]1CCCN1C(=O)[C@H](Cc1cccnc1)NC(=O)N1CCOCC1	none (no result: MsrA act)
COc1ccc(/C([O-])=C(/C(=S)Nc2ccc(C)c(C)c2)n2c[n+](C)c3ccccc32)cc1OC	MsrA inhibitor 4.8 | MsrA conf inactive
Cc1csc2ncc(C(=O)N3c4ccccc4CC3C)c(=O)n12 (centres undefined)	MsrA inhibitor 6.4 | MsrA conf inactive
CCOC(=O)C1=Nc2ccccc2C1=[N+]=[N-]	MsrA inhibitor 5.7 | MsrA conf inactive
COc1ccc(-n2c(SCC(=O)Nc3ccccc3)nnc2-c2ccc(NS(=O)(=O)c3ccc(C)cc3)cc2)cc1	none
OC[C@@H]1CN(Cc2cccs2)C[C@H](n2cnc3c(NC4CCC4)ncnc32)O1	none
CC1(C)S/C(=N/N=C/c2ccco2)NC1=O	MsrA inhibitor 5.9 | MsrA conf 5.5
Cc1[nH]c2ccccc2c1/C=N/NC(=O)c1cc(-c2cccs2)[nH]n1	MsrA inhibitor 4.7 | MsrA conf inactive
Cc1ccsc1/C=C1\SC(N)=NC1=O	MsrA inhibitor 5.0 | MsrA conf inactive
COc1cc(-c2nnc(SCC(=O)NN=Cc3c[nH]c4ccccc34)n2-c2ccccc2)cc(OC)c1OC	none (no result: MsrA act, MsrA inhibitor, PG9 binder)
C[C@H](CO)N1C[C@H](C)[C@@H](CN(C)S(=O)(=O)c2ccc3c(c2)OCCCO3)OCc2cnnn2CCCC1=O	none
C=CCOC(=O)N[C@@H](c1coc2ccccc2c1=O)[C@@H](C)/C=C/CC(=O)OC	none (no result: MsrA act, MsrA inhibitor, PG9 binder)
Cc1ccc(OCCNc2ccc(C(F)(F)F)cc2[N+](=O)[O-])cc1	none
CN(C)c1ccc(/C=N\NC(=O)c2cccc(S(=O)(=O)N(C)C)c2)cc1	none (no result: MsrA act, MsrA inhibitor, PG9 binder)
COc1ccc(CNc2ccc3c(c2)nc(C)n3C)cc1	none
Cc1ccc(C2=N/C(=C\N3CCCCC3)C(=O)O2)cc1	MsrA inhibitor 6.1 | MsrA conf 5.9
Cc1nnc(C)n1/N=C/c1ccc(-c2ccccc2Cl)o1	MsrA inhibitor 5.2 | MsrA conf 4.9
CN(C)c1cccc(/C=C2\CC3(OC(=O)c4ccco4)CCCN2C3)c1 (centres undefined)	none (no result: MsrA act, MsrA inhibitor, PG9 binder)
O=C(c1ccc(Cl)cc1)N1CCc2ccccc21	none
CCN(CC)C(=O)CC[C@H]1CC[C@]2(CCCN(S(=O)(=O)c3ccccc3)C2)O1	none (no result: MsrA act, MsrA inhibitor, PG9 binder)
Nc1ccc(C(=O)N/N=C\c2ccc(OC(=O)c3ccccc3Cl)cc2)cc1	none
CCOc1cc(/C=C2/NC(=O)N(CC(=O)OC)C2=O)ccc1O	MsrA inhibitor 7.4 | MsrA conf 5.8
COc1ccc(C(=O)N/C(=C/c2cccs2)c2nc3ccccc3[nH]2)cc1OC	MsrA inhibitor 5.3 | MsrA conf inactive
COC(=O)[C@]12C[C@H](CC(=O)N3CCN(C(=O)C4CC4)CC3)C(=O)N(Cc3cccc4ccccc34)C1=C[C@H](C(C)(C)C)O[C@@H]2C	none (no result: MsrA act, MsrA inhibitor, PG9 binder)
Cc1cc(C(=O)CN2C(=O)C(=O)N(Cc3ccccc3)C2=O)c(C)n1-c1ccccc1F	none
CC(C)Cc1nnc(NC(=O)c2cc3c(s2)CCC3)s1	none
COc1ccc(-n2nc([N+](=O)[O-])c(=NCCCN3CCCC3=O)n2O)cc1	MsrA inhibitor 4.8 | MsrA conf inactive
O=S1(=O)c2c(cccc2N2CCSCC2)Oc2ccccc2CN1Cc1cn(Cc2cccc(C(F)(F)F)c2)nn1	none (no result: MsrA act, MsrA inhibitor, PG9 binder)
CCOc1cc(/C=N/NC(=O)c2cccs2)ccc1OC(=O)N1CCOCC1	MsrA inhibitor 4.8 | MsrA conf inactive
Cc1cc(NS(=O)(=O)c2ccc(NC(=O)Cc3ccccc3)cc2)no1	none (no result: MsrA act, MsrA inhibitor, PG9 binder)
Fc1ccccc1Nc1nc2ccccc2n2nnnc12	MsrA inhibitor 11.2 | MsrA conf 7.3
COCCCNc1nc2nonc2nc1N1CCN(C2CCCC2)CC1	none
O=C(O)c1cccc(NC(=O)c2cccc(S(=O)(=O)N3CCc4ccccc43)c2)c1	none
O=S1(=O)CCC(N=Cc2ccc(-c3ccc(Cl)cc3)o2)C1 (centres undefined)	MsrA inhibitor 4.8 | MsrA conf inactive
COC(=O)[C@]1(CNC(=O)C(C)(C)C)CC(=O)N(C)[C@@H]1c1ccccc1	none (no result: MsrA act, MsrA inhibitor, PG9 binder)
Cc1ccccc1NC1=C/C(=N\S(=O)(=O)c2cccs2)c2ccccc2C1=O	MsrA inhibitor 16.0 | MsrA conf 29.3
CCc1nnc(NS(=O)(=O)c2ccc(NC(=S)Nc3ccc(F)cc3)cc2)s1	none
CCOC(=O)CC[C@H]1CC[C@]2(CCCN(C(=O)c3cccnc3)C2)O1	none (no result: MsrA act, MsrA inhibitor, PG9 binder)
CCC(=O)Nc1c(C(=O)N2CCN(c3ccccn3)CC2)cnn1-c1ccc(Cl)cc1	none
CC(C)/C=N/Nc1nc2c(c(=O)n(C)c(=O)n2C)n1C	none
O=C(N/N=C/c1ccc(O)c(O)c1)N/N=C/c1ccc(O)c(O)c1	MsrA inhibitor 5.7 | MsrA conf inactive
Cc1ccc(C)c(/C(O)=C2\C(=O)C(=O)N(CCCN3CCOCC3)C2c2cccnc2)c1 (centres undefined)	MsrA inhibitor 16 | MsrA conf inactive
CS(=O)(=O)NNC(=O)Cn1nnc(-c2cc(C(F)(F)F)cc(C(F)(F)F)c2)n1	none
COc1ccc(CC2CCN(c3ncnc4sccc34)CC2)cc1	none (no result: MsrA act, MsrA inhibitor, rCAG RNA binder, PG9 binder)
Cc1c(C(=O)N/N=C/c2ccc(O)cc2)sc(=S)n1C	MsrA inhibitor 5.8 | MsrA conf 4.8
C#CCn1c2ccccc2c2nc3ccccc3nc21	MsrA inhibitor 5.5 | MsrA conf inactive
CCOc1ccc(-c2nnc(-c3ccncc3)o2)cc1OCC	MsrA inhibitor 4.9 | MsrA conf inactive
C=CCN1C(=O)[C@@H](CC(=O)NCc2ccc(C)o2)[C@]2(C(=O)OCC)CCCCC/C=C/12	none (no result: MsrA act, MsrA inhibitor, PG9 binder)
CC(=O)Nc1ccc(NC2=C/C(=N/S(=O)(=O)c3cccs3)c3ccccc3C2=O)cc1	MsrA inhibitor 47.0 | MsrA conf 44.1
CCCc1cc(=O)oc2cc(OCC(=O)NCc3cccs3)ccc12	none
C/C(CC(C)C)=N/Nc1ccc([N+](=O)[O-])cc1[N+](=O)[O-]	MsrA inhibitor 10.9 | MsrA conf 11.9
CN(C)/C=N/c1nc2nccc(-c3cccs3)n2n1	MsrA inhibitor 7.1 | MsrA conf 6.1
COc1ccc(NS(=O)(=O)c2cccc(C(=O)NCC(c3ccc(OC)cc3)N3CCCC3)c2)cc1 (centres undefined)	none
Cc1ccc(-c2cc(C(=O)NN3CCOCC3)c3cc(Br)ccc3n2)o1	none

Source: PubChem BioAssay
